# Laboratory results from PubChem BioAssay (EPA / NIEHS).
# Several values for one entry are separate records, joined by “and”; a condition that tells them apart may be missing. Equal entries are not always repeated. Some structures have more than one record in an assay (separate samples or runs), and their calls can disagree. Activity calls are given as the source filed them. How the source made its calls: active means hit-call score of the fitted dose curve at least 0.9, where 1 is the maximum; inactive means score below 0.9.
# Assays:
# [1] = IUF_NPC2c_oligodendrocyte_migration_120hr: Leibniz Research Institute for Environmental Medicine (IUF) 120-hour Neural Progenitor Cell Migration Assay for Oligodendrocyte Migration (NPC2c) (AID 2284297);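 further: O4-positive oligodendrocyte migration distance divided by radial glia migration distance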
# In short: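 Human fetal cortex-derived neural progenitor spheres (0.3 mm) were plated on poly-D-lysine/laminin in N2 differentiation medium and exposed to 7 concentrations for 120 h, with half-medium renewal at day 3. Oligodendrocyte migration distance was normalized to radial glia migration, relative to DMSO.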
# [2] = IUF_NPC2a_radial_glia_migration_120hr: Leibniz Research Institute for Environmental Medicine (IUF) 120-hour Neural Progenitor Cell Migration Assay for Radial Glia Migration (NPC2a) (AID 2284298)
# In short: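 Single 0.3 mm primary human fetal-cortex (GW 16-19) NPC spheres were plated on poly-D-lysine/laminin in N2 differentiation medium and exposed from day 0 for 120 h, half-medium refreshed day 3. Migration distance came from Hoechst nuclei-density imaging, relative to DMSO.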
# [3] = IUF_NPC2a_radial_glia_migration_72hr: Leibniz Research Institute for Environmental Medicine (IUF) 72-hour Neural Progenitor Cell Migration Assay for Radial Glia Migration (NPC2a) (AID 2284299)
# In short: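 Readout: mean of four manual brightfield measurements of radial glia migration distance (um) at 72 h. hNPC spheres (0.3 mm) exposed to 7 compound concentrations plus solvent control on PDL/laminin, 37C, 5% CO2; activity fitted relative to DMSO.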
# [4] = IUF_NPC2b_neuronal_migration_120hr: Leibniz Research Institute for Environmental Medicine (IUF) 120-hour Neural Progenitor Cell Migration Assay for Neuron Migration (NPC2b) (AID 2284300)
# In short: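 Primary human fetal cortex neural progenitor spheres (0.3 mm) plated on poly-D-lysine/laminin in N2 differentiation medium, exposed 120 h with half-medium refresh at day 3. TUBB3-stained neuron distance from sphere core, normalized to radial glia migration, versus DMSO.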
# [5] = IUF_NPC3_neuronal_differentiation_120hr: Leibniz Research Institute for Environmental Medicine (IUF) 120-hour Neuronal Differentiation Assay (NPC3) (AID 2284301)
# In short: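 Neuronal differentiation of primary human neural progenitors measured by high-content imaging: percent TUBB3+ of Hoechst+ nuclei within migrated area at 120 h, seven-point serial dilution plus solvent control, gain or loss relative to DMSO.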
# [6] = IUF_NPC4_neurite_length_120hr: Leibniz Research Institute for Environmental Medicine (IUF) 120-hour Neuronal Morphology Assay for Neurite Length (NPC4) (AID 2284302)
# In short: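 Neurons from differentiating human fetal neural progenitor spheres are scored for average neurite length after five days of compound exposure. Fitting uses DMSO as negative control.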
# [7] = read-out: Plasminogen activator inhibitor-1 (PAI1), SERPINE1 (gene 5054); assay: BSK_CASM3C_PAI1: BioMAP Diversity Plus: CASM3C Assay for Plasminogen activator inhibitor-1 (PAI1) Biomarker Activity (AID 2284284); conditions: primary human coronary artery smooth muscle cells;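 further: PAI-1 protein level measured by ELISA 24 h after dosing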
# [8] = read-out: Monocyte Chemoattractant Protein-1 (MCP1), CCL2 (gene 6347); assay: BSK_hDFCGF_MCP1: BioMAP Diversity Plus: hDFCGF Assay for Monocyte Chemoattractant Protein-1 (MCP1) Biomarker Activity (AID 2284285); conditions: primary human foreskin fibroblasts
# In short: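 MCP-1 ELISA readout was taken 24 hours after dosing primary human dermal fibroblasts in the hDFCGF system, with DMSO as baseline. Parallel sulforhodamine B staining of total protein tracked overt cytotoxicity.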
# [9] = read-out: Vascular cell adhesion molecule 1 (VCAM1), VCAM1 (gene 7412); assay: BSK_IMphg_VCAM1: BioMAP Diversity Plus: IMphg Assay for Vascular cell adhesion molecule 1 (VCAM1) Biomarker Activity (AID 2284286); conditions: primary human endothelial cells with macrophages
# In short: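 ELISA read-out of VCAM-1 on venular endothelial cell/macrophage co-cultures at 24 h post-treatment, with DMSO as baseline and positive-direction fitting. Parallel sulforhodamine B total-protein staining (560 nm) served as the overt cytotoxicity measure.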
# [10] = read-out: Intercellular Adhesion Molecule 1 (ICAM1), ICAM1 (gene 3383); assay: BSK_hDFCGF_ICAM1: BioMAP Diversity Plus: hDFCGF Assay for Intercellular Adhesion Molecule 1 (ICAM1) Biomarker Activity (AID 2284287); conditions: primary human foreskin fibroblasts
# In short: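 ICAM-1 ELISA readout 24 h after dosing, DMSO as baseline, in human dermal foreskin fibroblast cultures. Cytotoxicity checked in parallel wells by SRB staining (0.1% SRB, 10% TCA fixation, 560 nm).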
# [11] = read-out: CD40, CD40 (gene 958); assay: BSK_IMphg_CD40: BioMAP Diversity Plus: IMphg Assay for CD40 Biomarker Activity (AID 2284288); conditions: primary human endothelial cells with macrophages
# In short: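 ELISA read-out of cell-surface CD40 at 24 h in human venular endothelial cell/macrophage co-cultures. Activity fitted in the positive direction against DMSO; parallel SRB staining (560 nm) gauges overt cytotoxicity.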
# [12] = read-out: TIMP metallopeptidase inhibitor 2 (TIMP2), TIMP2 (gene 7077); assay: BSK_hDFCGF_TIMP2: BioMAP Diversity Plus: hDFCGF Assay for TIMP metallopeptidase inhibitor 2 (TIMP2) Biomarker Activity (AID 2284289); conditions: primary human foreskin fibroblasts
# In short: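 Primary human foreskin fibroblasts in the hDFCGF system, dosed for 24 h; TIMP-2 level measured by ELISA, fitted in the positive direction against DMSO; cytotoxicity checked in parallel by sulforhodamine B total protein staining.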
# [13] = read-out: Interleukin-1 alpha (IL1a), IL1A (gene 3552); assay: BSK_IMphg_IL1a: BioMAP Diversity Plus: IMphg Assay for Interleukin-1 alpha (IL1a) Biomarker Activity (AID 2284290); conditions: primary human endothelial cells with macrophages
# In short: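 IL-1α is quantified by ELISA at 24 h in the endothelial/macrophage IMphg co-culture, with gain of signal fitted relative to DMSO. Parallel SRB total-protein staining flags overt toxicity.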
# [14] = read-out: E-selectin (Homo sapiens) (UniProt P16581); assay: BSK_IMphg_ESelectin: BioMAP Diversity Plus: IMphg Assay for Eselectin Biomarker Activity (AID 2284291); conditions: primary human endothelial cells with macrophages
# In short: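 Analysed against DMSO baseline in the positive fitting direction, this endpoint is an ELISA read of E-selectin. It comes from human venular endothelial cells co-cultured with macrophages, sampled 24 h post-dose.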
# [15] = BSK_IMphg_SRB: Viability Assessment in the BioMAP Diversity Plus: IMphg Assay (AID 2284292); conditions: primary human endothelial cells with macrophages;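 further: measured one day after compound addition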
# In short: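 SRB viability endpoint: cultures of human endothelial cells plus macrophages fixed with 10% TCA, stained with 0.1% SRB, read at 560 nm 24 h post-dosing. Only gain-of-signal fitted, relative to DMSO.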
# [16] = read-out: Macrophage colony-stimulating factor (MCSF), CSF1 (gene 1435); assay: BSK_IMphg_MCSF: BioMAP Diversity Plus: IMphg Assay for Macrophage colony-stimulating factor (MCSF) Biomarker Activity (AID 2284293); conditions: primary human endothelial cells with macrophages
# In short: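 M-CSF was measured by ELISA in human venular endothelial cell/macrophage co-cultures dosed for 24 hours. Sulforhodamine B staining of parallel cultures assessed cytotoxicity; data fitted against DMSO baseline.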
# [17] = read-out: Interleukin-10 (IL10), IL10 (gene 3586); assay: BSK_IMphg_IL10: BioMAP Diversity Plus: IMphg Assay for Interleukin-10 (IL10) Biomarker Activity (AID 2284294); conditions: primary human endothelial cells with macrophages
# In short: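 IL-10 read by ELISA after 24 h chemical exposure of primary human venular endothelial cell/macrophage cocultures, with DMSO as baseline. Parallel SRB staining (560 nm) gauged overt cytotoxicity.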
# [18] = BSK_IMphg_SRB.Mphg: Macrophage Viability Assessment in the BioMAP Diversity Plus: IMphg Assay (AID 2284295); conditions: primary human endothelial cells with macrophages
# In short: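 Cytotoxicity read-out: parallel cultures fixed with 10% TCA, stained with 0.1% sulforhodamine B, read at 560 nm. System combines venular endothelium and macrophages; sampled 24 h post-dosing, fitted positively relative to DMSO control.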
# [19] = read-out: Thrombomodulin, THBD (gene 7056); assay: BSK_LPS_Thrombomodulin: BioMAP Diversity Plus: LPS Assay for Thrombomodulin Biomarker Activity (AID 2284296); conditions: primary human HUVEC with PBMC
# In short: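 Thrombomodulin on the surface of LPS-activated endothelial/PBMC co-cultures was quantified by ELISA at 24 hours post-dosing, with DMSO as baseline. Parallel SRB total-protein staining flagged overt cytotoxicity.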
# [20] = read-out: CD69, CD69 (gene 969); assay: BSK_LPS_CD69: BioMAP Diversity Plus: LPS Assay for CD69 Biomarker Activity (AID 2284303); conditions: primary human HUVEC with PBMC
# In short: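 CD69 surface levels were read by ELISA after 24 h chemical treatment of an LPS-stimulated HUVEC plus PBMC co-culture; positive-direction fit against DMSO vehicle.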
# E-selectin (Homo sapiens), sequence (P16581 whole entry, looked up): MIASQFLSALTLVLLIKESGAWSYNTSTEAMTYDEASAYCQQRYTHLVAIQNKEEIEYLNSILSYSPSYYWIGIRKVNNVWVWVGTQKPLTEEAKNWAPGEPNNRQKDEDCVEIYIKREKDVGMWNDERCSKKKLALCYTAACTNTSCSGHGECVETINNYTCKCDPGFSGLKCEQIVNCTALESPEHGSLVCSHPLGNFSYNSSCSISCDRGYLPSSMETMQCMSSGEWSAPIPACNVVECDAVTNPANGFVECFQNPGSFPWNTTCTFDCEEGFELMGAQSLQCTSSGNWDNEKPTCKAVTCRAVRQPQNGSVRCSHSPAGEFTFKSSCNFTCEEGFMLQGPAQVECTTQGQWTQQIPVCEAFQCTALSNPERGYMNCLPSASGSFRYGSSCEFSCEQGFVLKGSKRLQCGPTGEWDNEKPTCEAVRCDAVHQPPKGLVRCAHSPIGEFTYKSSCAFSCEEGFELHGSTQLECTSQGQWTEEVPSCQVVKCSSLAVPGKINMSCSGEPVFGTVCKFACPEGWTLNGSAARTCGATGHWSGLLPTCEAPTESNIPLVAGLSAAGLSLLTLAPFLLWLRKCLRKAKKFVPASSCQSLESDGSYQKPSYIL
structure (smiles),measurement,setting,value
O=P(OCCCl)(OCCCl)OCCCl,outcome,[1],inactive
same,outcome,[2],inactive
same,outcome,[3],inactive
same,outcome,[4],inactive
same,outcome,[5],inactive
same,outcome,[6],inactive
CNC(=O)Oc1cccc2c1OC(C)(C)C2,outcome,[1],inactive
same,outcome,[2],inactive
same,outcome,[3],inactive
same,outcome,[4],inactive
same,outcome,[5],inactive
same,outcome,[6],inactive
CC(C)(C)C(O)(CCc1ccc(Cl)cc1)Cn1cncn1 (configuration not stated),outcome,[1],inactive
same,outcome,[3],inactive
same,outcome,[4],inactive
same,outcome,[5],inactive
same,outcome,[6],inactive
COP(=S)(OC)SCN1C(=O)c2ccccc2C1=O,outcome,[1],inactive
same,outcome,[2],inactive
same,outcome,[3],inactive
same,outcome,[4],inactive
same,outcome,[5],inactive
same,outcome,[6],inactive
CCCCOC(=O)c1ccccc1C(=O)OCc1ccccc1,outcome,[1],inactive
same,outcome,[2],inactive
same,AC50,[3],18.5 µM (active)
same,outcome,[4],inactive
same,outcome,[5],inactive
same,outcome,[6],inactive
CCNS(=O)(=O)C(F)(F)C(F)(F)C(F)(F)C(F)(F)C(F)(F)C(F)(F)C(F)(F)C(F)(F)F,outcome,[7],inactive
same,AC50,[8],49.3 µM (active) and 46.9 µM (active)
same,AC50,[9],48 µM (active) and 49.6 µM (active)
same,AC50,[10],42.5 µM (active) and 48.4 µM (active)
same,AC50,[11],26.6 µM (active)
same,outcome,[11],inactive
same,AC50,[12],30 µM (active) and 46.5 µM (active)
same,outcome,[13],inactive
same,AC50,[14],10.8 µM (active) and 30 µM (active)
same,outcome,[15],inactive
same,outcome,[16],inactive
same,outcome,[17],inactive
same,AC50,[18],30 µM (active)
same,outcome,[18],inactive
same,AC50,[19],54.5 µM (active)
same,outcome,[19],inactive
same,AC50,[20],15.4 µM (active)
same,outcome,[20],inactive
CC(C)COC(=O)c1ccccc1C(=O)OCC(C)C,outcome,[1],inactive
same,outcome,[2],inactive
same,outcome,[3],inactive
same,outcome,[4],inactive
same,outcome,[5],inactive
same,outcome,[6],inactive
COC(=O)Nc1nc2ccccc2[nH]1,outcome,[1],inactive
same,AC50,[2],11.3 µM (active)
same,AC50,[3],8.09 µM (active)
same,outcome,[4],inactive
same,outcome,[5],inactive
same,AC50,[6],8.96 µM (active)
OCCOCCO,outcome,[1],inactive
same,outcome,[2],inactive
same,outcome,[3],inactive
same,outcome,[4],inactive
same,outcome,[5],inactive
same,outcome,[6],inactive
[O-][Cl+]O,outcome,[1],inactive
same,outcome,[2],inactive
same,outcome,[3],inactive
same,outcome,[4],inactive
same,outcome,[5],inactive
same,outcome,[6],inactive
CCC[CH2][Sn]([Cl])([CH2]CCC)[CH2]CCC,AC50,[1],0.325 µM (active)
same,AC50,[2],0.37 µM (active)
same,AC50,[3],0.386 µM (active)
same,AC50,[4],0.319 µM (active)
same,AC50,[5],0.284 µM (active)
same,AC50,[6],0.303 µM (active)
